# Measurements reported in PubChem BioAssay (NCATS).
# “And” between values parts separate entries of the source, which are not always exact repeats. Identical values can stand only once. Inconclusive results are not listed. Where a call stands in place of a potency, no number is given. The source made the active and inactive calls. Unless noted, calls come from the whole dose curve; as a rule, active = well fitted curve in the direction sought with a large enough effect; inconclusive = small, poorly fitted or top-dose-only effect, or another doubt; inactive = no such curve, though single readings can be large; an effect the other way counts as inactive or inconclusive.
# Tests used:
# [1] = Cellular Toxicity (caspase-3) Jurkat (AID 655); details: Jurkat caspase-3 activation, luminescence; caspase-3 activation: at 92.2 µM (top of the series), DMSO = 0%, tamoxifen = 100%;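 note: cells exposed to compound for 16 h at 37 °C before reading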
# Procedure, shortened: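 Jurkat cells (5000/well) in complete medium were treated with compounds for 16 hr at 37 °C, then Caspase-Glo 3/7 luminescence was read after 20 min at room temperature. Data normalized to DMSO (basal) and 100 uM tamoxifen (100%); AC50 from Hill fit.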
# [2] = Cellular Toxicity (caspase-3) N2a (AID 665);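 note: compound exposure lasted 16 h at 37 °C before readout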
# Procedure, shortened: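 Concentration-response qHTS: compound-induced caspase-3/7 luminescence in N2a cells (16 h, 37 °C), relative to DMSO and 10 uM staurosporine controls; AC50 obtained using the standard Hill equation.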
# [3] = Cellular Toxicity (caspase-3) Renal Proximal Tubule (AID 667);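 note: cells exposed to compound for 16 hours at 37 °C before detection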
# Procedure, shortened: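 Primary rat proximal tubule cells, 1000/well, 5 h plating at 37 °C, then compound 16 h at 37 °C. Caspase-Glo 3/7 reagent, 1 h RT, luminescence. Normalized to DMSO (basal) and 10 uM staurosporine (100%); Hill-fit AC50.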
# [4] = molecular target: Cytochrome P450 3A4 (Homo sapiens) (UniProt P08684); test: qHTS Assay for Inhibitors and Substrates of Cytochrome P450 3A4 (AID 884); note: nearly all actives have a fitted effect of over 50% in size; note: potency is the fitted concentration of half-maximal effect
# Procedure, shortened: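 Luminescent readout of luciferin produced by CYP3A4 (20 nM) dealkylation of Luciferin-PPXE, 25 uM (its KM). NADPH-driven reaction ran 60 min at RT after 10 min compound preincubation; data scaled to 57 uM ketoconazole as 100% inhibition.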
# [5] = MultiTox-Fluor Cytotoxicity Assay - LYMP1-001 - Live Cells (AID 947)
# [6] = Cell Viability - LYMP1-003 - Assay at 40 hr (AID 964); note: nearly all actives have a fitted effect of over 60% in size
# Procedure, shortened: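 Acute toxicity is scored as a concentration-dependent loss of intracellular ATP in LYMP1-003 cells (2500/well, complete medium) after 40 hr at 37 C, measured by CellTiter-Glo luminescence; AC50 values derive from standard Hill modelling.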
# [7] = Cell Viability - LYMP2-004 (AID 966);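 note: cells exposed to compound for 24 h; nearly all actives have a fitted effect of over 65% in size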; note: potency is the fitted concentration of half-maximal effect
# Procedure, shortened: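 Viable-cell number estimated from ATP luminescence (CellTiter-Glo) in 2500 human lymphoblastoid cells/well after 24 hr at 37 C with compound. AC50 fitted to the standard Hill equation.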
# [8] = Cell Viability - LYMP2-017 (AID 972);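 note: cells exposed to compound for 24 hours at 37 °C; nearly all actives have a fitted effect of over 55% in size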; note: potency is the fitted concentration of half-maximal effect
# Procedure, shortened: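 In this qHTS format, lymphoblastoid cells in complete medium receive test compound for a day at 37 C before ATP content is quantified by luciferase luminescence. Reported AC50 figures come from standard Hill-equation curve fitting.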
# [9] = Cell Viability - LYMP2-019 (AID 973);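 note: cells exposed to compound for 24 h at 37 °C; nearly all actives have a fitted effect of over 55% in size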; note: potency is the fitted concentration of half-maximal effect
# Procedure, shortened: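 AC50 values come from Hill-equation modelling of qHTS concentration-response curves, where viability is measured as luciferase-based ATP luminescence in the lymphoblastoid line after 24 hr compound exposure in complete culture medium.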
# [10] = Cell Viability - LYMP2-007 (AID 979);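 note: cells exposed to compound for 24 h before reading; nearly all actives have a fitted effect of over 60% in size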; note: potency is the fitted concentration of half-maximal effect
# Procedure, shortened: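 Measured via luciferase-based ATP quantitation: lymphoblastoid cells, 24 hr compound exposure at 37 C, AC50 from Hill fits.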
# [11] = Cell Viability - LYMP2-008 (AID 980); note: nearly all actives have a fitted effect of over 60% in size; note: potency is the fitted concentration of half-maximal effect
# Procedure, shortened: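 Measured: ATP-dependent luminescence, proportional to viable cell number, in human lymphoblastoid cells treated 24 hr with compound in complete culture medium. Values are AC50s from Hill-equation modelling of qHTS titrations.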
# [12] = Cell Viability - LYMP2-012 (AID 982);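 note: cellular ATP by luciferase luminescence where a drop means cytotoxicity; cells exposed to compound for one day before reading; nearly all actives have a fitted effect of over 55% in size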; note: potency is the fitted concentration of half-maximal effect
# [13] = Cell Viability - LYMP2-014 (AID 983);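 note: cells exposed to compound for 24 h at 37 °C; nearly all actives have a fitted effect of over 50% in size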; note: potency is the fitted concentration of half-maximal effect
# Procedure, shortened: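 Quantitative HTS in lymphoblastoid cells: 24 hr compound exposure, then CellTiter-Glo ATP luminescence. Positive control was tetraoctylammonium bromide, 6.4pM to 92 uM.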
# [14] = Cell Viability - LYMP2-018 (AID 985); note: nearly all actives have a fitted effect of over 50% in size; note: potency is the fitted concentration of half-maximal effect
# Procedure, shortened: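 In this qHTS viability assay, cells are treated for 24 hr and cellular ATP is quantified by luciferase-based luminescence, with tetraoctylammonium bromide as positive control.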
# [15] = Cell Viability - LYMP1-002 - Assay at 40 hr (AID 994); note: nearly all actives have a fitted effect of over 60% in size
# Procedure, shortened: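 Concentration-dependent ATP loss after 40 hr treatment at 37 C defined toxicity; AC50 values were obtained by fitting the standard Hill equation.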
# [16] = qHTS assay for small molecule antagonists of retinoid X receptor alpha signaling (AID 588546); details: HEK293T RXRa-UAS-bla, beta-lactamase ratio, antagonist mode; measured here: W530 green channel, cytotoxicity proxy;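 note: cells stimulated with 9-cis-retinoic acid as agonist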
# Procedure, shortened: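 Beta-lactamase reporter inhibition, read as CCF4 fluorescence ratio (ex 405, em 460/530 nm) after 2 h at RT. HEK293T UAS-bla cells, 2500/well, were stimulated with 9-cis-RA at 500 or 100 nM final alongside test compound for 18 h at 37 C.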
# [17] = molecular target: Tumor necrosis factor (Homo sapiens) (UniProt P01375); test: qHTS assay to identify small molecules that stimulate Tumor Necrosis Factor-alpha (TNF-alpha) secretion (AID 651757; active = well fitted curve in the direction sought with a large enough effect in the signal ratio; the % refers to the signal ratio)
# Procedure, shortened: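 Using 3000 THP-1 cells per well, compounds and controls were applied for 17 hrs at 37 C. Detection followed with two labeled anti-TNF-alpha antibodies (cryptate donor, XL665 acceptor) for 3 hr at room temperature, measured by TR-FRET.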
# [18] = qHTS assay for cell viability of the p53RE-bla HCT-116 cell line (AID 743292); note: nearly all actives have a fitted effect of over 55% in size; note: potency is the fitted concentration of half-maximal effect
# Procedure, shortened: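 CellSensor p53RE-bla HCT-116 cells (4,000/well) pre-incubated 5 h at 37 C, then exposed to compounds in DMSO for 16 h at 37 C. Viability read as ATP content by CellTiter-Glo luminescence after 30 min at room temperature.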
# [19] = molecular target: Mitogen-activated protein kinase 10 (Mus musculus) (UniProt Q61831); test: JNK3 AlphaScreen Assay (AID 530; active = well fitted curve in either direction with a large enough effect, not every such curve was filed as active;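 note: kinase came from lysate of stimulated human HepG2 cells; signal reports phosphorylation of biotinylated GST-cJun 1-79 at Ser73 with 10 µM ATP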)
# Procedure, shortened: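 HepG2 lysate (IL-1b/TNFa pre-activated) + biotin-GST-cJun 1-79 + anti-pSer73 cJun; cpd titration, 15 min RT; ATP 10 uM start; Tris pH 7.6, MgCl2, DTT, vanadate; beads in EDTA buffer; AlphaScreen.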
# [20] = molecular target: Voltage-gated inwardly rectifying potassium channel KCNH2 (Homo sapiens) (UniProt Q12809); test: qHTS Assay for Small Molecule Inhibitors of the Human hERG Channel Activity (AID 588834);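 note: top concentration of the series differs between compounds; lower thallium flux fluorescence means stronger hERG block; nearly all actives have a fitted effect of over 50% in size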
# Procedure, shortened: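 In hERG-transduced U2OS cells, dye-loaded for 1 hr at room temperature in dark, test compounds incubated 10 min at 37 °C before thallium stimulation. AC50 values derived by Hill modelling of concentration-response.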
# Voltage-gated inwardly rectifying potassium channel KCNH2 (Homo sapiens), sequence (Q12809 whole entry, looked up): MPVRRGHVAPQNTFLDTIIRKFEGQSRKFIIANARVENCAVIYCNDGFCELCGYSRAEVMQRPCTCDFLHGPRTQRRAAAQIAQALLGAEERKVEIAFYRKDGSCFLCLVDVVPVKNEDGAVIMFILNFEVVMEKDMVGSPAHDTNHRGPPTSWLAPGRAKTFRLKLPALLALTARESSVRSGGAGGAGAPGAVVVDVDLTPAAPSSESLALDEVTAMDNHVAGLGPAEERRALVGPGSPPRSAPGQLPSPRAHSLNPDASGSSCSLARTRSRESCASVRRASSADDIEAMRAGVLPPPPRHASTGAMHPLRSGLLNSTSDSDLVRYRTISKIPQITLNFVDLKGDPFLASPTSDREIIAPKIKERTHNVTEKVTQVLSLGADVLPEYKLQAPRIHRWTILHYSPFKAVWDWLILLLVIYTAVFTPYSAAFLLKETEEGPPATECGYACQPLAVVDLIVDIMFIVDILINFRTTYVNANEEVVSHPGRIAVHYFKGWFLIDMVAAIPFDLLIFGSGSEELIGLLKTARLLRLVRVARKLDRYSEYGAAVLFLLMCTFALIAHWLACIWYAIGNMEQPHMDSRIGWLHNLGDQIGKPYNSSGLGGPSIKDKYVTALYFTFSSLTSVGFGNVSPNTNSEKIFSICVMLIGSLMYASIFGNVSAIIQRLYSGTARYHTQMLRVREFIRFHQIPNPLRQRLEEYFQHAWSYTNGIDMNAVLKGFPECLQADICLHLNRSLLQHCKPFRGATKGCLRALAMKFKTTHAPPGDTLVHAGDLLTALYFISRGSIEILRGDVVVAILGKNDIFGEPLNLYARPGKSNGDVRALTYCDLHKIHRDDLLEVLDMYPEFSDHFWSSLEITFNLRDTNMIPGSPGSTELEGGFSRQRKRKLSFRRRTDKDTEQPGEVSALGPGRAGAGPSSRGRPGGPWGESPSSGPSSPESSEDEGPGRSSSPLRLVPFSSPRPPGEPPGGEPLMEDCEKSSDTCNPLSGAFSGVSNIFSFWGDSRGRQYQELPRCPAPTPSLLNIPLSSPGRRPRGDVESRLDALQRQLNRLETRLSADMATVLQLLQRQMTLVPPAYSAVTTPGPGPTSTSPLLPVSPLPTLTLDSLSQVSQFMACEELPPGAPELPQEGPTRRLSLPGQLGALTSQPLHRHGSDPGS
# Cytochrome P450 3A4 (Homo sapiens), sequence (P08684 whole entry, looked up): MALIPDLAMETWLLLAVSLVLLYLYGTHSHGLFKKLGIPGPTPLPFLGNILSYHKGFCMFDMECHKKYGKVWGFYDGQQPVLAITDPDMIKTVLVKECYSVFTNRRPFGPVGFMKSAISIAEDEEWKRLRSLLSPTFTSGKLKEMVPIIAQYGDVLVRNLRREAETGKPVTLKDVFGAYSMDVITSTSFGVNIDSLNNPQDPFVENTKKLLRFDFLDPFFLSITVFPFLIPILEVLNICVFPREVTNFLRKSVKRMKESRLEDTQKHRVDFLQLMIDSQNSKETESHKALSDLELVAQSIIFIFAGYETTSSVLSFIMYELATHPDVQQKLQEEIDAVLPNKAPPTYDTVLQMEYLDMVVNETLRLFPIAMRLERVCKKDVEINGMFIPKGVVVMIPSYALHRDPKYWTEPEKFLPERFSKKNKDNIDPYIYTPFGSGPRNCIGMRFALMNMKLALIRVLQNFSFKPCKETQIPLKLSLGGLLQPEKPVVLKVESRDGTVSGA
# Tumor necrosis factor (Homo sapiens), sequence (P01375 whole entry, looked up): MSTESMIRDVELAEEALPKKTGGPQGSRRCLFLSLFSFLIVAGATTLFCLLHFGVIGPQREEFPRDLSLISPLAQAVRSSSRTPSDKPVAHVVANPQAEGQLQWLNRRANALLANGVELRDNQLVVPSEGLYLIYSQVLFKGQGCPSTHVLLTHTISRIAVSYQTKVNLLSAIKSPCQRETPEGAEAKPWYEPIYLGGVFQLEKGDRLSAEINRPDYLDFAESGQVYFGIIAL
Compound,caspase-3 activation [1],outcome [2],outcome [3],Potency [4],outcome [5],Potency [6],Potency [7],Potency [8],Potency [9],Potency [10],Potency [11],Potency [12],Potency [13],Potency [14],Potency [15],max response [16],outcome [17],Potency [18],Potency [19],Potency [20]
CCOP(=S)(OCC)Oc1nc(Cl)c(Cl)cc1Cl,-1.27% (inactive),inactive,inactive,5.01 µM (active),inactive,inactive,inactive,inactive,inactive,inactive,inactive,inactive,inactive,inactive,inactive,-8.45% [middle of 4 runs],inactive,inactive,,
O=C(O)C(Br)Br,6.46% (inactive),inactive,,inactive,inactive,inactive,inactive,inactive,inactive,inactive,inactive,inactive,inactive,inactive,inactive,-1.6%,inactive,inactive,inactive,inactive
CC(C)(C)OOC(=O)c1ccccc1,6.04% (inactive),inactive,inactive,inactive,,inactive,inactive,inactive,inactive,inactive,inactive,inactive,inactive,inactive,inactive,-18.8% and -11.9%,inactive,inactive,inactive,inactive
N#CC(Br)Br,,,,inactive,inactive,inactive,inactive,39.8 µM (active),,39.8 µM (active),,,,,inactive,-2.67%,inactive,inactive,inactive,inactive
Cl/C=C\Cl,0.747% (inactive),inactive,,inactive,inactive,inactive,inactive,inactive,inactive,inactive,inactive,inactive,inactive,inactive,inactive,-4.97%,inactive,inactive,inactive,inactive
Brc1ccc(Oc2ccc(Br)cc2Br)c(Br)c1,,,inactive,inactive,inactive,inactive,inactive,inactive,inactive,inactive,inactive,inactive,inactive,inactive,inactive,,inactive,,,
C=CC(=O)OCCO,15.3% (inactive),inactive,inactive,inactive,inactive,,,,,,,,,,inactive,-12.5%,inactive,inactive,inactive,inactive
[C-]1=CC=CC1.[C-]1=CC=CC1.[Cl-].[Cl-].[Ti+4],,inactive,,inactive,inactive,,,,,,,,,,,,inactive,,inactive,inactive
Nc1ccc(-c2ccc(N)c(Cl)c2)cc1Cl,,inactive,inactive,15.8 µM (active),inactive,,inactive,inactive,inactive,inactive,inactive,inactive,inactive,inactive,,-2.3% and -7.33%,,inactive,inactive,inactive
N#C/C=C/C#N,-8.24% (inactive),inactive,inactive,inactive,inactive,inactive,15.8 µM (active),31.6 µM (active),31.6 µM (active),39.8 µM (active),39.8 µM (active),20 µM (active),39.8 µM (active),31.6 µM (active),inactive,,inactive,inactive,inactive,inactive
O=[N+]([O-])c1cccc(CCl)c1,,inactive,inactive,inactive,inactive,inactive,inactive,,,,inactive,inactive,inactive,,inactive,8.94%,,inactive,inactive,inactive
Oc1cc(Cl)c(Cl)c(Cl)c1,14.2% (inactive),inactive,inactive,,inactive,inactive,,,,,,,inactive,inactive,inactive,,inactive,inactive,inactive,inactive
Oc1cc(Cl)c(Cl)c(Cl)c1Cl,80.5% (active),inactive,inactive,,inactive,inactive,inactive,,inactive,inactive,inactive,,inactive,inactive,inactive,,,,inactive,inactive
Clc1ccc(C(c2ccccc2Cl)C(Cl)(Cl)Cl)cc1 (configuration not stated),5.05% (inactive),inactive,,inactive,inactive,inactive,inactive,inactive,inactive,inactive,inactive,,inactive,inactive,inactive,5.48%,inactive,50.1 µM (active),,
CN(C)c1ccc(N=Nc2ccccc2)cc1,-9.1% (inactive),inactive,inactive,inactive,inactive,inactive,inactive,inactive,inactive,inactive,inactive,inactive,inactive,inactive,inactive,-11.2%,,inactive,,inactive
